Results from PubChem BioAssay (NCATS).
Several values for one entry are separate records, joined by “and”; a condition that tells them apart may be missing. Equal values may be shown once. Inconclusive results are not listed. Activity calls are given as the source filed them. Unless noted, calls follow the shape of the dose curve; as a rule, active = well fitted curve in the direction sought with a large enough effect; inconclusive = small, poorly fitted or top-dose-only effect, or another doubt; inactive = no such curve, though single readings can be large; an effect the other way counts as inactive or inconclusive.

Experiments:
[1] = target: Cytochrome P450 2D6 (Homo sapiens) (UniProt P10635); assay: Cytochrome P450 family 2 subfamily D member 6 (CYP2D6) small molecule antagonists: luciferase biochemical (cell-free) qHTS assay (AID 1645840; active = well fitted curve in the direction sought with a large enough effect in the repeat runs; an effect the other way counts as inactive or inconclusive; also: nearly all actives have a fitted effect of over 55% in size; also: potency is read from the fitted curve at half-maximal effect; as to activity change, negative = inhibition: % is scaled to controls: 0 for no effect and ±100 for the full control effect)
Outline: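 P450-Glo luminescent screen: recombinant CYP2D6 enzyme–proluciferin substrate mix preincubated with compound 10 min at room temperature, then NADPH regeneration added for 1 h at room temperature. Detection reagent added for 20 min; luciferin light read as relative luminescence units.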

[2] = target: Cytochrome P450 2C9 (Homo sapiens) (UniProt P11712); assay: Cytochrome P450 family 2 subfamily C member 9 (CYP2C9) small molecule antagonists: luciferase biochemical (cell-free) qHTS assay (AID 1645842; active = well fitted curve in the direction sought with a large enough effect in the repeat runs; an effect the other way counts as inactive or inconclusive; also: potency is read from the fitted curve at half-maximal effect; nearly all actives have a fitted effect of over 55% in size)
Outline: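 Luminescence, after 20 min with luciferin detection reagent, reflected CYP2C9 turnover during a 1 h NADPH-driven reaction at 37C. Enzyme-substrate mix contained 0.4% bovine serum albumin and was preincubated with compound 10 min at room temperature.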

[3] = Cytotoxicity counterscreen for inhibitors of SARS-CoV-2 cell entry (AID 1645845; calls by dose curve; also: % is scaled to controls: 0 for no effect and ±100 for the full control effect; nearly all actives have a fitted effect of over 50% in size)
Outline: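 48 h compound treatment (after 1 h preincubation), HEK293-ACE2 cells, 37 C/5% CO2; ATP luminescence endpoint; normalized to cell wells and media blanks.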

[4] = Primary qHTS for inhibitors of nuclear receptor binding SET domain protein 2 (NSD2) in an RCH-ACV wild type WT cells (2C) (AID 1645877); also: nearly all actives have a fitted effect of over 70% in size; also: potency is read from the fitted curve at half-maximal effect
[5] = Primary redox qHTS assay for identification of artifact compounds. (AID 1845223);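 also: 0% = DMSO and 100% = reference compound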
Outline: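 Amplex Red (25 uM) and HRP (250 mU/mL) in HBSS, with compounds for 15 min, then 250 uM DTT for 30 min, room temperature, dark. Fluorescence 525/598 nm read; normalized to DMSO and 10 uM DA3003; Hill fit.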

[6] = qHTS drug screen for cell cycle checkpoint inhibitors in PARPi-resistant BRCA-mutant ovarian cancer cell lines. (AID 1963452; calls by dose curve; also: potency is read from the fitted curve at half-maximal effect); conditions: PEO1/OlaR viability, CellTiter-Glo luminescence, 96 h; for Z-AUC: stronger effect = lower value
Outline: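 PEO1, PEO4 and PEO1/OlaR ovarian cancer cells, 600 per well, exposed 96 h at 37C to a dilution series. Viability read by CellTiter-Glo luminescence, normalized to DMSO and empty wells; activity summarized as Z-AUC.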

NIH3T3 = assay: Cytotoxic Profiling of Annotated Libraries Using Quantitative High-Throughput Screening (AID 1296008); conditions: Five cell lines viability, CellTiter-Glo ATP luminescence, 48-72 h; max response: stronger effect = lower value; also: nearly all actives have a fitted effect of over 60% in size; also: potency is read from the fitted curve at half-maximal effect; as to max response: % is scaled to controls: 0 for no effect and ±100 for the full control effect
Outline: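 Cytotoxicity was measured as CellTiter-Glo ATP luminescence, read after 10 min at room temperature. Compound treatment of the cells lasted 48 or 72 hr at 37 degrees Celsius in a qHTS format.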

CAOV3 = assay: Primary qHTS to identify gynecologic anti-cancer compounds using libraries of approved drugs and bioactive compounds (AID 1345084); conditions: Gynecologic cancer cell panel viability, ATPlite luminescence, 48 h; series mostly up to 57.5 µM; also: nearly all actives have a fitted effect of over 55% in size; also: potency is read from the fitted curve at half-maximal effect; as to activity change, negative = cytotoxicity: % is scaled to controls: 0 for no effect and ±100 for the full control effect
Outline: (§1)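 Luminescence from the ATPlite ATP-monitoring reagent indicates viable cell number; lower signal means cytotoxicity. Cells received compound 16 h after seeding and were exposed for 48 h across five concentrations.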

JEG-3 = assay: as above; conditions: Gynecologic cancer cell panel viability, ATPlite luminescence, 48 h; series mostly up to 57.5 µM
Outline: as §1

SKOV3 = assay: as above; conditions: Gynecologic cancer cell panel viability, ATPlite luminescence, 48 h; series mostly up to 57.5 µM
Outline: as §1

[7] = P-glycoprotein substrates identified in KB-8-5-11 adenocarcinoma cell line, qHTS therapeutic library screen (AID 1346987); also: nearly all actives have a fitted effect of over 65% in size; also: potency is read from the fitted curve at half-maximal effect
Outline: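 KB-8-5-11: colchicine-selected sub-line of KB-3-1 over-expressing P-gp; assay medium lacked colchicine. 72 h drug exposure at 37 degree C, CellTiter-Glo.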

[8] = tested on: Zika virus NS2B-NS3 protease (unlinked complex); assay: Primary screen GU Rhodamine qHTS for Zika virus inhibitors: Unlinked NS2B-NS3 protease assay (AID 1347159); also: % is scaled to controls: 0 for no effect and ±100 for the full control effect; nearly all actives have a fitted effect of over 60% in size
Outline: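 A qHTS format was used, with compound concentrations ranging up to 114 microM. Each compound was preincubated with 25 nM NS2B-NS3 protease, and the substrate was then added at 1.5 microM. Curves were fitted with a 4-parameter Hill model.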

HeLa = assay: Primary qHTS to identify gynecologic anti-cancer compounds using libraries of approved drugs and bioactive compounds (AID 1345084); conditions: Gynecologic cancer cell panel viability, ATPlite luminescence, 48 h; series mostly up to 57.5 µM; also: nearly all actives have a fitted effect of over 55% in size; also: potency is read from the fitted curve at half-maximal effect; as to activity change, negative = cytotoxicity: % is scaled to controls: 0 for no effect and ±100 for the full control effect
Outline: as §1

[9] = target: Catechol O-methyltransferase (Homo sapiens) (UniProt P21964); assay: Confirmatory Screen for Target Class Profiling of Small Molecule Inhibitors of Methyltransferases (AID 1745852); conditions: MTase-Glo luminescence, SAH detection, recombinant enzyme; measured here: COMT max response; stronger effect = lower value
[10] = target: Guanidinoacetate N-methyltransferase (Homo sapiens) (UniProt Q14353); assay: as above; conditions: activity change, negative = inhibition: at 57.3 µM (top of the series) unless noted
[11] = target: Nicotinamide N-methyltransferase (Homo sapiens) (UniProt P40261); assay: as above; conditions: MTase-Glo luminescence, SAH detection, recombinant enzyme; measured here: NNMT max response; stronger effect = lower value
[12] = target: Phenylethanolamine N-methyltransferase (Homo sapiens) (UniProt P11086); assay: as above; conditions: MTase-Glo luminescence, SAH detection, recombinant enzyme; measured here: PNMT max response; stronger effect = lower value
[13] = P-glycoprotein substrates identified in KB-3-1 adenocarcinoma cell line, qHTS therapeutic library screen (AID 1346986); also: nearly all actives have a fitted effect of over 60% in size
Outline: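 Counter-screen: cherry-picked hits retested in the KB pair and in HEK-293 pcDNA/MDR-19 cells ± tariquidar. Primary screen used 72 h CellTiter-Glo viability in KB-3-1 and KB-8-5-11.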

[14] = measured here: PEO1 parental Z-AUC

Sequence of Cytochrome P450 2C9 (Homo sapiens) (P11712 whole entry, looked up): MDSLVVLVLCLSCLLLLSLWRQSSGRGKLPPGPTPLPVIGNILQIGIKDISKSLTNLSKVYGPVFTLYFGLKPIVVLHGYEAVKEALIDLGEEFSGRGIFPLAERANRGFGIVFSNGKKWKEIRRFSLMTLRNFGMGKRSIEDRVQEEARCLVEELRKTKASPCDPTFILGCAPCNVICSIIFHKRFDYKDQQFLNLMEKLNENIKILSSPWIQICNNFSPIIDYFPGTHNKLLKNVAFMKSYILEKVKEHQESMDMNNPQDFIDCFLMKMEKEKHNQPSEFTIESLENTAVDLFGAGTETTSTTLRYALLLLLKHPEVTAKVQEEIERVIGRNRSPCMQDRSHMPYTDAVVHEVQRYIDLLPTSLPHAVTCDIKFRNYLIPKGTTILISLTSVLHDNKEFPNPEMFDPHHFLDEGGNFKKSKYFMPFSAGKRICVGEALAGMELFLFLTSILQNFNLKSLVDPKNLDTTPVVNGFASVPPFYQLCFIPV
Sequence of Phenylethanolamine N-methyltransferase (Homo sapiens) (P11086 whole entry, looked up): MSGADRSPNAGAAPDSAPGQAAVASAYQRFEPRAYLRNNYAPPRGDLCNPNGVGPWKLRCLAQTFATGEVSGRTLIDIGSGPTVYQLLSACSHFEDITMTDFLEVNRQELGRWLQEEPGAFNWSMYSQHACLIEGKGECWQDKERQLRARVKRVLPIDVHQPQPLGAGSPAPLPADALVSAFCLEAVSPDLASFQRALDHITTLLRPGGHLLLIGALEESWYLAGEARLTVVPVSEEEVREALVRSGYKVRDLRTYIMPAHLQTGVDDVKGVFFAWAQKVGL
Sequence of Catechol O-methyltransferase (Homo sapiens) (P21964 whole entry, looked up): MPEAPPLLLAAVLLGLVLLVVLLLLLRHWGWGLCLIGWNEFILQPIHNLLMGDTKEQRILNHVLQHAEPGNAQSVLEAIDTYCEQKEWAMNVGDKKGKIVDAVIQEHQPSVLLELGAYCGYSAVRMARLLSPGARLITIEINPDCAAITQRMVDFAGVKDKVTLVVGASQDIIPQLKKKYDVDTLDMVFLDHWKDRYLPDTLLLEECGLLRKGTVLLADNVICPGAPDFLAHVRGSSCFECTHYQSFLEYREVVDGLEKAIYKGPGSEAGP
Sequence of Nicotinamide N-methyltransferase (Homo sapiens) (P40261 whole entry, looked up): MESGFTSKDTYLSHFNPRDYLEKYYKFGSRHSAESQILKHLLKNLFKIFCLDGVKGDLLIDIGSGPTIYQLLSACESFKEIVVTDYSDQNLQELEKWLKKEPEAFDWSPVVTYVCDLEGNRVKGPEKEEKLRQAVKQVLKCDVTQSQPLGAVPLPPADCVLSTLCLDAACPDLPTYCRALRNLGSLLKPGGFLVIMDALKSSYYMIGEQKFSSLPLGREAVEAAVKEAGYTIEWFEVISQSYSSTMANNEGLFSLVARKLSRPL
Sequence of Cytochrome P450 2D6 (Homo sapiens) (P10635 whole entry, looked up): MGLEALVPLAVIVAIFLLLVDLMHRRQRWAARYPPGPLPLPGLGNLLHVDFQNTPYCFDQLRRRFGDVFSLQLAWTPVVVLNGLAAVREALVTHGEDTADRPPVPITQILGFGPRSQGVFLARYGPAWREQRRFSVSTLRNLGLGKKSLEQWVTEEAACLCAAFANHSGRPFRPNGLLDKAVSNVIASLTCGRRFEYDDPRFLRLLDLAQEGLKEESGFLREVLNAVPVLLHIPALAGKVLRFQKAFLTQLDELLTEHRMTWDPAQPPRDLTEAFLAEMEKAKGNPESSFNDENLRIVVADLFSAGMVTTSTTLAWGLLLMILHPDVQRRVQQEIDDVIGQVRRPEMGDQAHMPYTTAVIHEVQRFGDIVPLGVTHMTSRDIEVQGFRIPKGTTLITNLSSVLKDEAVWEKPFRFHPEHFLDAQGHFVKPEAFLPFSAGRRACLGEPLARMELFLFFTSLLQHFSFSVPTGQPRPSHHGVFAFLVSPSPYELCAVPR

CC(=O)N1N=C(c2ccc(N)cc2)c2cc3c(cc2C[C@H]1C)OCO3
0.412: Z-AUC ([6]; measured here: PEO4 Z-AUC)
inactive: Potency [1] | Potency [3] | Potency [4] | Potency [5] | Z-AUC [6] 0.45 | max response (NIH3T3) -2.08% | Potency (CAOV3) | Potency (JEG-3) | Potency (SKOV3)
active: Potency [2] 12000 nM
0.452: Z-AUC [6, 14]

N#Cc1ccc([C@H]2CCCC[C@H]2O)cc1C(F)(F)F
inactive: Potency [7] | Potency [8] | Potency [4] | Potency [5] | max response (NIH3T3) -1.88% | Potency (CAOV3) | Potency (HeLa) | Potency (JEG-3)
active: Potency [2] 26800 nM

CN(C)c1cc2c(cc1Sc1nc3c(N)nccc3n1CCNCC(C)(C)C)OCO2
-1.43: Z-AUC [6, 14]
inactive: Potency [8] | Potency (HeLa)
-13.6%: activity [9]
-0.0762%: activity [12]
active: Potency [7] 517 nM | Potency [1] 952 nM | Potency [2] 3790 nM | Potency [4] 365 nM and 742 nM | Potency [6] 1550 nM | Potency (NIH3T3) 1030 nM | Potency (CAOV3) 1120 nM | Potency (JEG-3) 11200 nM | Potency (SKOV3) 5620 nM
-4.13%: activity change, negative = inhibition [10]
-1: Z-AUC ([6]; measured here: PEO4 Z-AUC)
-41.4%: activity [11]

C#CCO[C@H]1CN2CCC1CC2
inactive: Potency [7] | Potency [5] | max response (NIH3T3) 2.27% | Potency (CAOV3) | Potency (JEG-3) | Potency (SKOV3)

CC(=O)OC[C@]12C[C@H](O)C(C)=C[C@H]1O[C@@H]1[C@H](O)[C@@H](O)[C@@]2(C)[C@]12CO2
active: Potency [7] 4040 nM | Potency [4] 713 nM | Potency (NIH3T3) 1430 nM | Potency (CAOV3) 3980 nM | Potency (SKOV3) 3980 nM
inactive: Potency [8] | Potency [5]

CC(=O)OC[C@]12C[C@H](O)C(C)=C[C@H]1O[C@@H]1[C@H](O)[C@@H](OC(C)=O)[C@@]2(C)[C@]12CO2
inactive: Potency [8] | Potency [5]
active: Potency [7] 14.3 nM | Potency (NIH3T3) 45.3 nM | Potency (HeLa) 178 nM | Potency (JEG-3) 224 nM

CO[C@@H]1C[C@H](O[C@H]2CC[C@@]3(C)C(CCC4C3CC[C@]3(C)[C@@H](C5=CC(=O)OC5)[C@@H](OC(C)=O)CC43O)C2)O[C@H](C)[C@@H]1O[C@H]1O[C@H](CO[C@@H]2O[C@H](CO)[C@@H](O)[C@H](O)[C@H]2O)[C@@H](O)[C@H](O)[C@H]1O (stereo not given in full)
inactive: Potency [8] | redox activity (% of DA3003) [5] 15.6% [at 11.5 µM] | max response (NIH3T3) -8.42%
active: Potency [7] 873 nM | Potency [4] 774 nM | Potency (CAOV3) 2240 nM | Potency (HeLa) 1580 nM | Potency (SKOV3) 2000 nM

C[C@H]1O[C@@H](O[C@H]2CC[C@]3(CO)C4CC[C@]5(C)[C@@H](C6=CC(=O)OC6)CC[C@]5(O)[C@@H]4CC[C@H]3C2)[C@H](O)[C@H](O)[C@@H]1O[C@@H]1O[C@H](CO)[C@@H](O)[C@H](O)[C@H]1O (stereo not given in full)
-7.07%: activity [11]
-0.722% [at 19.1 µM]: activity change, negative = inhibition [10]
inactive: Potency [5] | max response (NIH3T3) -2.67%
active: Potency [7] 862 nM | Potency [4] 1080 nM | Potency (HeLa) 3160 nM | Potency (SKOV3) 2820 nM
-1.28%: activity [12]
-90%: activity [9]

CO[C@H]1C[C@H](O[C@H]2CC[C@@]3(C)C(=CCC4C3CC[C@]3(C)[C@@H](C5=CC(=O)OC5)CC[C@]43O)C2)O[C@@H](C)[C@@H]1O[C@@H]1O[C@H](CO[C@@H]2O[C@H](CO)[C@@H](O)[C@H](O)[C@H]2O)[C@@H](O)[C@H](O)[C@H]1O (stereo not given in full)
inactive: activity change, negative = cytotoxicity [7] 3.8% [at 9.29 µM] | Potency [8] | redox activity (% of DA3003) [5] 8.54% [at 11.5 µM] | max response (NIH3T3) -5.72% | activity change, negative = cytotoxicity (CAOV3) 17.9% [at 11.6 µM] | activity change, negative = cytotoxicity (JEG-3) 16.2% [at 11.6 µM]

COC1CC(O[C@H]2CC[C@@]3(C)C(CCC4C3CC[C@]3(C)[C@@H](C5=CC(=O)OC5)CC[C@]43O)C2)OC(C)C1O (stereo not given in full)
inactive: Potency [8] | Potency [5] | max response (NIH3T3) -0.0473%
active: Potency (CAOV3) 178 nM | Potency (HeLa) 141 nM | Potency (SKOV3) 126 nM

C[C@H]1O[C@@H](O[C@H]2CC[C@]3(C=O)C4CC[C@]5(C)[C@@H](C6=CC(=O)OC6)CC[C@]5(O)[C@@H]4CC[C@]3(O)C2)C[C@@H](O)[C@@H]1O (stereo not given in full)
active: Potency [7] 50.2 nM | Potency [4] 31.7 nM | Potency (CAOV3) 112 nM | Potency (HeLa) 126 nM | Potency (SKOV3) 112 nM
inactive: Potency [8] | Potency [5] | max response (NIH3T3) -1.6%

CC1=C[C@H]2O[C@@H]3C[C@H]4OC(=O)/C=C/C=C/C(=O)OCC/C(C)=C/C(=O)OC[C@@]2(CC1)[C@]4(C)[C@]31CO1
active: Potency [7] 17.8 nM | Potency [4] 3.2 nM | Potency (NIH3T3) 28.2 nM | Potency (HeLa) 89.1 nM | Potency (JEG-3) 126 nM | Potency (SKOV3) 70.8 nM
inactive: Potency [8] | Potency [5]

CC(=O)OC[C@]12C[C@H](OC(=O)CC(C)C)C(C)=C[C@H]1O[C@@H]1[C@H](O)[C@@H](OC(C)=O)[C@@]2(C)[C@@]12CO2
inactive: Potency [8] | Potency [5]
active: Potency [7] 25.2 nM | Potency [4] 10 nM | Potency (NIH3T3) 50.2 nM | Potency (CAOV3) 89.1 nM | Potency (HeLa) 158 nM | Potency (JEG-3) 1000 nM

C[C@H]1O[C@@H](n2cnc3c(N)ncnc32)C[C@@H]1O
inactive: Potency [13] | Potency [8] | Potency [5] | max response (NIH3T3) 1.47% | Potency (HeLa) | Potency (JEG-3) | Potency (SKOV3)

CO[C@@H]1[C@H](O)[C@@H](O[C@@H]2C[C@H]3CC[C@@H]4C(CC[C@]5(C)[C@@H](C6=CC(=O)OC6)CC[C@]45O)[C@@]3(C)[C@H](O)C2)O[C@H](C)[C@@H]1O (stereo not given in full)
active: Potency [7] 252 nM | Potency (CAOV3) 631 nM | Potency (JEG-3) 891 nM | Potency (SKOV3) 251 nM
inactive: Potency [8] | max response (NIH3T3) 3.09%

COc1ccc2c3c([nH]c2c1)C(C=C(C)C)N1C(=O)C2CCCN2C(=O)C1C3 (stereo not given)
inactive: Potency [13] | Potency [7] | Potency [8] | Potency [5] | max response (NIH3T3) -20.2% | Potency (CAOV3) | Potency (JEG-3)

CO[C@H]1[C@H](O)[C@H](O[C@H]2CC[C@]3(C=O)C4CC[C@]5(C)[C@H](C6=CC(=O)OC6)CC[C@]5(O)C4CC[C@@H]3C2)O[C@@H](C)[C@@H]1O (stereo not given in full)
inactive: Potency [8] | max response (NIH3T3) -5%
active: Potency [4] 44.7 nM | Potency (CAOV3) 100 nM | Potency (HeLa) 126 nM

COC1CC(O[C@H]2CC[C@]3(C)C4CC[C@]5(C)[C@@H](C6=CC(=O)OC6)[C@@H](OC(C)=O)C[C@]5(O)C4CC[C@@H]3C2)OC(C)C1O (stereo not given in full)
inactive: Potency [8] | max response (NIH3T3) -14.3%
active: Potency [7] 563 nM | Potency [4] 448 nM | Potency (CAOV3) 1260 nM | Potency (HeLa) 891 nM | Potency (SKOV3) 794 nM

CC(C)(C)[C@]1(O)C[C@@H]2OC(=O)C[C@@]23C(=O)O[C@@H]2OC(=O)[C@@H](O)[C@]213
inactive: Potency [7] | Potency [4] | Potency [5] | max response (NIH3T3) 3.76% | Potency (HeLa) | Potency (JEG-3) | Potency (SKOV3)
